78 compounds from the antibiotic and cytotoxicity screens of Wong et al. (2023) can be followed below.

Hit rate of the full screen: of about 39,000 compounds, about 3,300 (8.5%) were called active. The entries come from a sample that favours actives as a whole.

For this assay, the system named is HepG2. In words: cytotoxicity call (relative viability < 0.9). The settings on record: 10 µM.
Turning to `COc1ccc(S(=O)(=O)N(C)C[C@@H]2Oc3cc(C#CC4CCCC4)ccc3S(=O)(=O)N([C@H](C)CO)C[C@@H]2C)cc1`, the cytotoxicity call was “inactive”.
Turning to `O=C(C[C@@H]1C[C@H]2c3cc(NS(=O)(=O)c4ccc(F)cc4)ccc3O[C@H]2[C@@H](CO)O1)NCc1ccc(Oc2ccccc2)cc1`, the cytotoxicity call is “active”.
With `COc1ccc(NC(=O)N(C)C[C@H]2Oc3ccc(NC(=O)CCN4CCOCC4)cc3CC(=O)N([C@H](C)CO)C[C@H]2C)cc1`, the cytotoxicity call is “inactive”.
With `C[C@@H]1CN([C@@H](C)CO)C(=O)c2cc(NS(=O)(=O)c3ccccc3)ccc2O[C@@H](C)CCCCO[C@@H]1CN(C)S(=O)(=O)c1cn(C)cn1`, the cytotoxicity call was “inactive”.
With `CNCCCC1c2ccccc2C=Cc2ccccc21.Cl` the entry was “active”; with `COC(=O)c1ccc(O)c(O)c1`, “inactive”; with `O=C(C[C@@H]1C=C[C@@H](NS(=O)(=O)c2ccc(F)cc2)[C@@H](CO)O1)NCCN1CCCCC1`, “inactive”.
Consider `C[C@@H]1CN([C@@H](C)CO)C(=O)Cc2cc(NS(=O)(=O)c3cccs3)ccc2O[C@@H]1CN(C)S(=O)(=O)c1cn(C)cn1`, for which the cytotoxicity call was “inactive”.
For `Cc1noc(C)c1NC(=O)Nc1ccc2c(c1)C(=O)N([C@@H](C)CO)C[C@@H](C)[C@@H](CN(C)C(=O)Nc1cccc3ccccc13)O2`, the cytotoxicity call was “inactive”.
Then `CNC[C@H]1Oc2ccc(NS(=O)(=O)c3cn(C)cn3)cc2C(=O)N([C@@H](C)CO)C[C@H]1C`, with “inactive”; and `O=C(C[C@H]1C=C[C@@H](NC(=O)CN2CCOCC2)[C@H](CO)O1)NCCc1ccncc1`, with “inactive”.
With `Cc1ccc(S(=O)(=O)Nc2ccc3c(c2)C(=O)N([C@H](C)CO)C[C@H](C)[C@H](CN(C)Cc2ccc4c(c2)OCO4)OCCCC[C@@H](C)O3)cc1` the entry was “inactive”; with `COc1ccccc1CNC(=O)C[C@@H]1CC[C@@H]2[C@H](COC[C@@H](O)CN2C(=O)Nc2ccc(F)cc2)O1`, “inactive”.
For `COc1ccc(S(=O)(=O)N(C)C[C@@H]2Oc3c(NC(=O)Nc4cccc5ccccc45)cccc3C(=O)N([C@@H](C)CO)C[C@H]2C)cc1F`, the cytotoxicity call was “inactive”.
On to `C[C@@H]1CCCCO[C@H](CN(C)Cc2ccc(Cl)c(Cl)c2)[C@@H](C)CN([C@@H](C)CO)C(=O)c2cc(NC(=O)Nc3ccc(C(F)(F)F)cc3)ccc2O1`, for which the cytotoxicity call was “active”.
As to `COc1ccc(S(=O)(=O)N(C)C[C@@H]2OCCCC[C@H](C)Oc3ccc(NC(=O)NC4CCCCC4)cc3C(=O)N([C@H](C)CO)C[C@H]2C)cc1`, the cytotoxicity call is “inactive”.
Turning to `CC(C)N1C[C@H](C)[C@@H](CN(C)Cc2ccc(Oc3ccccc3)cc2)Oc2c(cccc2-c2nnc(-c3ccncc3)o2)C1=O`, the cytotoxicity call was “inactive”.
On to `Cc1noc(C)c1S(=O)(=O)Nc1ccc2c(c1)C(=O)N([C@@H](C)CO)C[C@H](C)[C@H](CN(C)S(=O)(=O)c1ccccc1)O2`, for which the cytotoxicity call is “inactive”.
With `CC(=O)OCCc1nc(C(=O)NCc2ccc3c(c2)OCO3)cc2c1[C@@H](CCO)N([S@](=O)C(C)(C)C)C2`, the cytotoxicity call is “inactive”.
Turning to `C[C@@H]1CCCCO[C@H](CN(C)Cc2ccccc2)[C@@H](C)CN([C@@H](C)CO)C(=O)c2cc(NC(=O)CCCCCC(=O)Nc3ccccc3N)ccc2O1`, the cytotoxicity call was “inactive”.
As to `C[C@H]1CN([C@@H](C)CO)C(=O)c2c(c3ccccc3n2C)-c2ccccc2CO[C@@H]1CN(C)Cc1ccccc1C(F)(F)F`, the cytotoxicity call was “inactive”.
As for `O=C(C[C@@H]1C=C[C@H](NS(=O)(=O)c2ccccc2F)[C@H](CO)O1)NCCCN1CCOCC1`, the cytotoxicity call is “inactive”.
Turning to `C[C@H](CO)N1C[C@H](C)[C@@H](CN(C)S(=O)(=O)c2ccccc2F)Oc2ncc(C#Cc3ccncc3)cc2C1=O`, the cytotoxicity call was “inactive”.
Then `COc1ccc(NC(=O)Nc2ccc3c(c2)C(=O)N([C@H](C)CO)C[C@@H](C)[C@@H](CN(C)Cc2ccc(Oc4ccccc4)cc2)O3)cc1`, with “inactive”; and `Cc1noc(C)c1NC(=O)N[C@@H]1C=C[C@H](CC(=O)NCCCN(C)C)O[C@@H]1CO`, with “inactive”.
Then `Cc1ccc(S(=O)(=O)Nc2ccc3c(c2)C(=O)N([C@@H](C)CO)C[C@H](C)[C@@H](CN(C)C(=O)Cc2ccccc2)OCCCC[C@H](C)O3)cc1`, with “inactive”; and `CCS(=O)(=O)Nc1ccc2c(c1)C(=O)N(C)[C@@H]1CC[C@@H](CC(=O)N[C@H]3CCN(Cc4ccccc4)C3)O[C@@H]1CO2`, with “inactive”.
As to `O=C(NCCCN1CCOCC1)[C@H]1[C@@H]2C=C[C@@]3(CN(Cc4cccs4)C(=O)[C@@H]13)O2`, the cytotoxicity call was “inactive”.
On to `Cc1noc(C)c1NC(=O)Nc1ccc2c(c1)C(=O)N([C@H](C)CO)C[C@@H](C)[C@H](CN(C)Cc1ccc(Cl)c(Cl)c1)OCCCC[C@@H](C)O2`, for which the cytotoxicity call was “inactive”.
`CC(C)=CCCC(C)(O)C1CC=C(C)CC1` (stereo not drawn): the cytotoxicity call is “active”.
`COc1ccc2c3c([nH]c2c1)[C@H](CO)N(C[C@]13CCN(CC1)CC1CCCC1)C(=O)Nc1cccc(c1)F`: the cytotoxicity call was “active”.
`CC(C)(C)[S@@](=O)N1Cc2cc(C(=O)N3CCc4ccccc4C3)nc(-c3cccc(-c4cncnc4)c3)c2[C@H]1CCO`: the cytotoxicity call is “inactive”.
Consider `C[C@@H]1CN([C@@H](C)CO)C(=O)c2cccc(NS(=O)(=O)c3ccccc3)c2O[C@H]1CN(C)Cc1ccc(-c2ccccc2)cc1`, for which the cytotoxicity call is “inactive”.
As for `COc1ccc(S(=O)(=O)N[C@H]2CC[C@@H](CC(=O)N3CCN(c4ccccc4)CC3)O[C@H]2CO)cc1`, the cytotoxicity call was “inactive”.
For `O=c1c(O)c(-c2ccccc2)oc2cc(O)ccc12`, the cytotoxicity call is “inactive”.
Regarding `C[C@@H]1CN([C@H](C)CN(C)C)C(=O)c2cc(NC(=O)Cc3cn(C)c4ccccc34)ccc2O[C@H]1CN(C)S(=O)(=O)c1ccc(Cl)cc1`, the cytotoxicity call is “active”.
For `C[C@H](CO)N1C[C@H](C)[C@@H](CN(C)S(=O)(=O)c2cn(C)cn2)Oc2ccc(NS(=O)(=O)c3cn(C)cn3)cc2C1=O`, the cytotoxicity call is “inactive”.
Then `C[C@H](CO)N1C[C@H](C)[C@H](CN(C)C(=O)NC2CCCCC2)Oc2ccc(NC(=O)Cn3cnnn3)cc2CC1=O`, with “inactive”; and `C=C(C)C1=NC(C)(C)C[C@H](C)O1`, with “inactive”.
Consider `COc1ccc(NC(=O)Nc2ccc3c(c2)C(=O)N([C@@H](C)CO)C[C@H](C)[C@H](CN(C)S(C)(=O)=O)O3)cc1`, for which the cytotoxicity call is “active”.
As for `O=C(NC[C@@H](O)CO)[C@]1(CCS(=O)(=O)c2ccccc2)N=C(c2ccc(OCCCO)cc2)O[C@@H]1c1ccccc1`, the cytotoxicity call is “inactive”.
Then `C[C@H](CO)N1C[C@H](C)[C@@H](CN(C)S(=O)(=O)c2ccccc2)OCCCC[C@H](C)Oc2ccc(NC(=O)Nc3ccc(F)cc3)cc2C1=O`, with “inactive”; and `Cc1ccc(S(=O)(=O)N2C[C@H](O)COC[C@H]3O[C@H](CC(=O)NCc4ccc5c(c4)OCO5)CC[C@@H]32)cc1`, with “inactive”.
With `C[C@H]1CN([C@@H](C)CO)C(=O)c2cc(NC(=O)c3ccncc3)ccc2O[C@H]1CN(C)Cc1ccc(-c2ccccc2)cc1` the entry was “inactive”; with `Cc1ccc(S(=O)(=O)N(C)C[C@H]2Oc3cc(Br)ccc3S(=O)(=O)N([C@@H](C)CO)C[C@H]2C)cc1`, “inactive”; with `COc1cc(NC(=O)c2cccc(-n3cc(NC(=O)Nc4cccc(C)c4)cn3)c2)cc(OC)c1OC`, “active”.
For `CO[C@@H]1CN(C)C(=O)c2ccc(NC(=O)Nc3ccccc3F)cc2OC[C@@H](C)N(C(=O)Nc2ccccc2F)C[C@H]1C`, the cytotoxicity call is “inactive”.
For the compound `C[C@H](CO)N1C[C@H](C)[C@H](CN(C)S(=O)(=O)c2cccs2)OCCCC[C@H](C)Oc2ccc(NC(=O)C3CCCCC3)cc2C1=O`, the cytotoxicity call is “inactive”.
For `C[C@H]1CN([C@@H](C)CO)C(=O)c2cc(NC(=O)CCCN(C)C)ccc2O[C@@H]1CN(C)S(=O)(=O)c1ccc(Cl)cc1`, the cytotoxicity call was “inactive”.
Turning to `O=c1ncc(F)c[nH]1`, the cytotoxicity call is “inactive”.
Then `Nc1nc(F)nc2c1ncn2[C@@H]1O[C@H](CO)[C@@H](O)[C@H]1O`, with “active”; and `C=CCc1ccccc1OCC(O)CNC(C)C.Cl` (stereo not drawn), with “active”.
For the compound `C[C@@H]1CN([C@@H](C)CO)C(=O)c2cc(NC(=O)CCC(F)(F)F)ccc2O[C@@H](C)CCCCO[C@H]1CN(C)Cc1ccc(C(=O)O)cc1`, the cytotoxicity call was “inactive”.
In the case of `NNC(=O)CCCCCCC(=O)NO`, the cytotoxicity call was “inactive”.
Then `C[C@H](CO)N1C[C@H](C)[C@H](CN(C)C(=O)Nc2ccccc2)OCCCC[C@H](C)Oc2ccc(NS(=O)(=O)c3cccs3)cc2C1=O`, with “inactive”; and `C[C@H](CO)N1C[C@H](C)[C@@H](CN(C)C(=O)Nc2ccc3c(c2)OCO3)Oc2cc(C#Cc3cccnc3)ccc2S1(=O)=O`, with “inactive”; and `C[C@@H]1CN([C@H](C)CO)C(=O)Cc2cc(NC(=O)Cc3cn(C)c4ccccc34)ccc2O[C@@H]1CN(C)S(=O)(=O)c1cn(C)cn1`, with “inactive”.
Consider `Cc1ccc(S(=O)(=O)Nc2ccc3c(c2)CC(=O)N([C@H](C)CO)C[C@@H](C)[C@H](CN(C)Cc2ccc(C(F)(F)F)cc2)O3)cc1`, for which the cytotoxicity call was “inactive”.
In the case of `C[C@H]1CN([C@@H](C)CO)C(=O)Cc2cc(NC(=O)Cc3ccccc3)ccc2O[C@H]1CN(C)Cc1ccc(C(F)(F)F)cc1`, the cytotoxicity call is “inactive”.
With `NC(=O)NCc1ccccn1`, the cytotoxicity call is “inactive”.
On to `O=C(N[C@@H](c1ccccc1)c1ccc2ccccc2n1)C1CCN(Cc2cccc(C(F)(F)F)c2)CC1`, for which the cytotoxicity call was “inactive”.
Turning to `C[C@@H]1CN([C@H](C)CO)C(=O)Cc2cc(NS(=O)(=O)c3ccc(F)cc3)ccc2O[C@H]1CN(C)Cc1ccc(Cl)c(Cl)c1`, the cytotoxicity call is “active”.
For `COc1ccc(NC(=O)Nc2ccc3c(c2)CC(=O)N([C@H](C)CO)C[C@@H](C)[C@H](CN(C)Cc2ccc(-c4ccccc4)cc2)O3)cc1`, the cytotoxicity call was “inactive”.
Turning to `CNC1CCC(c2ccc(Cl)c(Cl)c2)c2ccccc21.Cl` (stereo not drawn), the cytotoxicity call is “active”.
Regarding `C[C@H]1CN([C@@H](C)CO)S(=O)(=O)c2ccc(C#Cc3ccncc3)cc2O[C@@H]1CN(C)S(=O)(=O)c1ccccc1`, the cytotoxicity call is “active”.
On to `Cc1noc(C)c1NC(=O)Nc1ccc2c(c1)C(=O)N([C@H](C)CO)C[C@@H](C)[C@@H](CN(C)C(=O)Nc1ccccc1)OCCCC[C@@H](C)O2`, for which the cytotoxicity call was “inactive”.
With `C[C@H]1CN([C@@H](C)CO)C(=O)c2cc(NC(=O)c3ccncc3)ccc2O[C@@H]1CN(C)Cc1ccc(Oc2ccccc2)cc1` the entry was “inactive”; with `C[C@@H]1CCCCO[C@@H](CN(C)S(=O)(=O)c2ccccc2)[C@H](C)CN([C@H](C)CO)C(=O)c2cc(NC(=O)c3ccccc3)ccc2O1`, “inactive”.
`C[C@H]1CN([C@@H](C)CO)C(=O)c2cc(NC(=O)Nc3ccc(C(F)(F)F)cc3)ccc2O[C@H]1CN(C)S(=O)(=O)c1ccc(Cl)cc1`: the cytotoxicity call is “inactive”.
For `C[C@H]1CN([C@@H](C)CO)C(=O)c2cccc(NC(=O)Nc3ccc(C(F)(F)F)cc3)c2O[C@H]1CN(C)C(=O)NC1CCCCC1`, the cytotoxicity call was “inactive”.
For `COc1ccc(S(=O)(=O)Nc2ccc3c(c2)[C@@H]2C[C@H](CC(=O)NCC4CC4)O[C@H](CO)[C@@H]2O3)cc1`, the cytotoxicity call was “inactive”.
For the compound `CC(=O)Nc1ccccc1`, the cytotoxicity call is “inactive”.
For the compound `Cc1noc(C)c1S(=O)(=O)Nc1ccc2c(c1)C(=O)N([C@H](C)CO)C[C@@H](C)[C@H](CN(C)Cc1ccccc1)OCCCC[C@H](C)O2`, the cytotoxicity call was “inactive”.
With `CC(C)NC(=O)N(C)C[C@@H]1OCc2cnnn2CCCC(=O)N([C@H](C)CO)C[C@@H]1C` the entry was “inactive”; with `Cn1cnc(S(=O)(=O)N2C[C@H](O)COC[C@H]3O[C@H](CC(=O)NCc4ccc(F)cc4)CC[C@@H]32)c1`, “inactive”; with `CCS(=O)(=O)Nc1ccc2c(c1)C(=O)N(C)[C@@H]1CC[C@@H](CC(=O)N[C@@H]3CCN(Cc4ccccc4)C3)O[C@@H]1CO2`, “inactive”.
For the compound `CCCNC(=O)N1C[C@]2(CN(C2)S(=O)(=O)c2ccccc2)c2c(n(c3cc(ccc23)OC)C)[C@H]1CO`, the cytotoxicity call is “active”.
Then `CCCN(C)C[C@@H]1OCCCC[C@@H](C)Oc2ccc(NC(=O)Nc3ccc(C(F)(F)F)cc3)cc2C(=O)N([C@H](C)CO)C[C@@H]1C`, with “active”.
